Reference: paper PMC7862700, “An all-to-all approach to the identification of sequence-specific readers for epigenetic DNA modifications on cytosine”

How the values were obtained:
Test in all cases: DAPPL (digital affinity profiling via proximity ligation, sequencing); 10 mM Tris-HCl pH 7.5, 50 mM NaCl, 1 mM DTT, 4% glycerol, room temperature, 30 min; GST-TFs on glutathione beads, 16-mer random dsDNA library, 0.1% formaldehyde crosslink after washing; high values mean tight binding
Conditions in all cases: protein: recombinant; tags: N-terminal GST; dsDNA, one strand shown
[1] = molecular target: T1, FLI1 (Homo sapiens, UniProt Q01543 1-452)
T1 sequence: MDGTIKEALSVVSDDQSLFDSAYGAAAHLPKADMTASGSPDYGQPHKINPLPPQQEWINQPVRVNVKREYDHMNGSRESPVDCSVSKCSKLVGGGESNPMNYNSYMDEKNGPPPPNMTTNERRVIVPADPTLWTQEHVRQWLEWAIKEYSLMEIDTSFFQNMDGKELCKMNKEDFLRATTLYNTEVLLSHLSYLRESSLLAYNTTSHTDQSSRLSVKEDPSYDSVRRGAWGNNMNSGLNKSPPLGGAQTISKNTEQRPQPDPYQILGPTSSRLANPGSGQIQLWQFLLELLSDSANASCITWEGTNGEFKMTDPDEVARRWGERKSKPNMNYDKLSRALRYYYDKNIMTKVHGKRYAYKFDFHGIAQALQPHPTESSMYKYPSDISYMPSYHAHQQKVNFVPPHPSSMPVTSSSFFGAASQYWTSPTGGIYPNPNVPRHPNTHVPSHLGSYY
Method in brief: (§1)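 Human transcription factors fused to GST were expressed in yeast, captured on glutathione beads, given DNA barcodes and pooled with a GST-only negative control. Pools were incubated with 200 nmole of a 16-mer random double-stranded DNA library in Tris/NaCl/DTT/glycerol buffer at room temperature for 30 min. They were then washed, crosslinked with 0.1% formaldehyde, proximity-ligated (BsaI/T4 ligase, 1 h, 37 °C), PCR-amplified and sequenced on an Illumina NextSeq500. Binding signal is each 6-mer's read frequency for a factor divided by its frequency for the GST control.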

[2] = molecular target: T2, ELK1 (Homo sapiens, UniProt P19419 1-428)
T2 sequence: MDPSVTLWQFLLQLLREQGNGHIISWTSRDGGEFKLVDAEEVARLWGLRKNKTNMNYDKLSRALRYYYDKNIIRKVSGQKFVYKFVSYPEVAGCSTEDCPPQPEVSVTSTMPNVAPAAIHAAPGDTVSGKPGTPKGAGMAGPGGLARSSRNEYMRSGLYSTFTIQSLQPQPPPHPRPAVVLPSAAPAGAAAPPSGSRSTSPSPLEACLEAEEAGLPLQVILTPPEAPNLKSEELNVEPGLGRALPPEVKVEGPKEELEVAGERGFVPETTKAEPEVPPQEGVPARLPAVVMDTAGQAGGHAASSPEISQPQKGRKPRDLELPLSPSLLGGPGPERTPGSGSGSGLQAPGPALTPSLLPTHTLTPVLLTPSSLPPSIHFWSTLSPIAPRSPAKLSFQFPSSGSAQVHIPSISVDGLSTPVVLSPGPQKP
Method in brief: as §1

[3] = molecular target: T3, GABPA (Homo sapiens, UniProt Q06546 1-454)
T3 sequence: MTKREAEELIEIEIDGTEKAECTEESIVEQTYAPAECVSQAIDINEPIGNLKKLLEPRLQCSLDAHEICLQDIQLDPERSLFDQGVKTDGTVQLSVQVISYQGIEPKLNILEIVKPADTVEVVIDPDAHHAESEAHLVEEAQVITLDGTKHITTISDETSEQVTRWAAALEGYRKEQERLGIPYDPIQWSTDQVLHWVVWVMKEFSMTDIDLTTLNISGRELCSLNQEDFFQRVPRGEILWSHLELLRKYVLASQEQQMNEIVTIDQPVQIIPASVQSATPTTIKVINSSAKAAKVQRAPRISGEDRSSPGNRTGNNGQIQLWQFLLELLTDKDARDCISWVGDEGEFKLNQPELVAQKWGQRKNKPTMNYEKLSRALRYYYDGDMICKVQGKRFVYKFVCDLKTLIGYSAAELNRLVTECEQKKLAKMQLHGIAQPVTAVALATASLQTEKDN
Method in brief: as §1

[4] = molecular target: T4, ERG (Homo sapiens, UniProt P11308 1-479)
T4 sequence: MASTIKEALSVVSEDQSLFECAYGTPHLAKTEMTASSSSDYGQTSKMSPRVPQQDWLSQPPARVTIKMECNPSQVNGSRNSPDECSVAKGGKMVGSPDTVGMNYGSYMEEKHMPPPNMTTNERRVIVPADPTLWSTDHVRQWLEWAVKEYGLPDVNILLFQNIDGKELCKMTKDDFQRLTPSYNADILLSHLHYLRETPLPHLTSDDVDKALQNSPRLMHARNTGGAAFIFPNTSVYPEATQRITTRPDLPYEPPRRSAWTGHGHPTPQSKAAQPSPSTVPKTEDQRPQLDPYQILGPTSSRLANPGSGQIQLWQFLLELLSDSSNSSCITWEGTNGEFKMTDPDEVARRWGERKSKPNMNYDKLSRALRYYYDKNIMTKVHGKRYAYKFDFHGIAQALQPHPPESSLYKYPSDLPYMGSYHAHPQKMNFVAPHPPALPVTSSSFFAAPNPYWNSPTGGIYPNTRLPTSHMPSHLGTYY
Method in brief: as §1

[5] = molecular target: ELF1 (Homo sapiens, UniProt P32519 1-619)
Method in brief: as §1

[6] = molecular target: T5, EHF (Homo sapiens, UniProt Q9NZC4 1-300)
T5 sequence: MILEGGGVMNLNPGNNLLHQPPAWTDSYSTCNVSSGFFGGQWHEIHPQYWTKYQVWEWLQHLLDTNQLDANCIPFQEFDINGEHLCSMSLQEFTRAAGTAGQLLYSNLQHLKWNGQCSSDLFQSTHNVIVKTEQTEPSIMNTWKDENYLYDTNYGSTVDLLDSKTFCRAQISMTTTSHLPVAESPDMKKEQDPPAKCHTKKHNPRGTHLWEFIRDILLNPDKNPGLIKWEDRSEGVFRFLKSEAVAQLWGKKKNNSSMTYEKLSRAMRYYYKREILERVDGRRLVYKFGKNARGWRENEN
Method in brief: as §1

[7] = molecular target: SPI1 (Homo sapiens, UniProt P17947 1-270)
Method in brief: as §1

[8] = molecular target: SPIB (Homo sapiens, UniProt Q01892 1-262)
Method in brief: as §1

[9] = molecular target: SPI1 (Homo sapiens, UniProt P17947 1-270); remark: listed apart in the source
Method in brief: as §1

[10] = molecular target: T6, ELK3 (Homo sapiens, UniProt P41970 1-407)
T6 sequence: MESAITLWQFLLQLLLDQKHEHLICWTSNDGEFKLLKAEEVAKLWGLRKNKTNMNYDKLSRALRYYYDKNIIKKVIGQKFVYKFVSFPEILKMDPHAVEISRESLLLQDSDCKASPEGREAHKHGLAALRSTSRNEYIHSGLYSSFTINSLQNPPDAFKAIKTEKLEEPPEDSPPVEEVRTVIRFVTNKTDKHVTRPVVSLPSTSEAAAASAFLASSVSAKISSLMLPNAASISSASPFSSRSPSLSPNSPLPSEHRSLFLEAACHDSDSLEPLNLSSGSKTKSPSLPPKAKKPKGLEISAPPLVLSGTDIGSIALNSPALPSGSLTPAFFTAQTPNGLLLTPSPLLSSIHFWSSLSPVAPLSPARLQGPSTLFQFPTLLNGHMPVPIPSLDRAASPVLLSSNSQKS
Method in brief: as §1

SPIB, sequence (Q01892 whole entry): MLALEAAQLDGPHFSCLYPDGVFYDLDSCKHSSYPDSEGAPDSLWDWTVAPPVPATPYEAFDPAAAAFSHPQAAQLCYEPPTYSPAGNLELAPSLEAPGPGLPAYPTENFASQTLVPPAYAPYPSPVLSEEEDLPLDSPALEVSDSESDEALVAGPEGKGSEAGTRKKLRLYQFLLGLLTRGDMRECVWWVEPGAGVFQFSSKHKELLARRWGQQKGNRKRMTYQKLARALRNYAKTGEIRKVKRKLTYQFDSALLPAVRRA
ELF1, sequence (P32519 whole entry): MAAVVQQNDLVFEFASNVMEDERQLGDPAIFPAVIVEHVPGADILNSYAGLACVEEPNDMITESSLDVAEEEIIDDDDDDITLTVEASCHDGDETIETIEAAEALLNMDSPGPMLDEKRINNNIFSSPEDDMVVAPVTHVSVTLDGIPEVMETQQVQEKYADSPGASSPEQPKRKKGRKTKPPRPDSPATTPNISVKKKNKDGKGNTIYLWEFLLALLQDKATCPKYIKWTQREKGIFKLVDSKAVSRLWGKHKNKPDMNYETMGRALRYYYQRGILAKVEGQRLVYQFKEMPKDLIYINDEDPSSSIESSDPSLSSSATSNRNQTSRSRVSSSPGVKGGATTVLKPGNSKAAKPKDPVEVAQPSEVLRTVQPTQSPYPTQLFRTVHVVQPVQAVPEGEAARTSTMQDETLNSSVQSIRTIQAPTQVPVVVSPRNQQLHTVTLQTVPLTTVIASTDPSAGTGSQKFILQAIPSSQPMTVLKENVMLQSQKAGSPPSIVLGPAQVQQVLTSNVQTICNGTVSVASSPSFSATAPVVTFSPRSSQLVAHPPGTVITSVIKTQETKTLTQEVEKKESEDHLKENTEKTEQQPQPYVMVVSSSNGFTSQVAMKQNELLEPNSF

| Sequence | binding signal [1] | binding signal [2] | binding signal [3] | binding signal [4] | binding signal [5] | binding signal [6] | binding signal [7] | binding signal [8] | binding signal [9] | binding signal [10] |
| --- | --- | --- | --- | --- | --- | --- | --- | --- | --- | --- |
| AAAAGG | 1.1 fold enrichment (6-mer frequency, TF over GST control) | 1.05 fold enrichment (6-mer frequency, TF over GST control) | 1.25 fold enrichment (6-mer frequency, TF over GST control) | 1.13 fold enrichment (6-mer frequency, TF over GST control) | 1.1 fold enrichment (6-mer frequency, TF over GST control) | 1.1 fold enrichment (6-mer frequency, TF over GST control) | 1.48 fold enrichment (6-mer frequency, TF over GST control) | 1.1 fold enrichment (6-mer frequency, TF over GST control) |  |  |
| AACACC | 1.19 fold enrichment (6-mer frequency, TF over GST control) | 1.18 fold enrichment (6-mer frequency, TF over GST control) | 1.11 fold enrichment (6-mer frequency, TF over GST control) | 1.15 fold enrichment (6-mer frequency, TF over GST control) | 1.11 fold enrichment (6-mer frequency, TF over GST control) | 1.12 fold enrichment (6-mer frequency, TF over GST control) | 1.04 fold enrichment (6-mer frequency, TF over GST control) | 1.16 fold enrichment (6-mer frequency, TF over GST control) |  |  |
| GAAAAG | 1.05 fold enrichment (6-mer frequency, TF over GST control) | 1.01 fold enrichment (6-mer frequency, TF over GST control) | 1.07 fold enrichment (6-mer frequency, TF over GST control) | 1.06 fold enrichment (6-mer frequency, TF over GST control) | 1.04 fold enrichment (6-mer frequency, TF over GST control) | 1.11 fold enrichment (6-mer frequency, TF over GST control) | 1.3 fold enrichment (6-mer frequency, TF over GST control) | 1.14 fold enrichment (6-mer frequency, TF over GST control) |  |  |
| TGACGA | 1.06 fold enrichment (6-mer frequency, TF over GST control) | 1.12 fold enrichment (6-mer frequency, TF over GST control) | 1.21 fold enrichment (6-mer frequency, TF over GST control) | 1.07 fold enrichment (6-mer frequency, TF over GST control) | 1.14 fold enrichment (6-mer frequency, TF over GST control) | 1.04 fold enrichment (6-mer frequency, TF over GST control) | 1.03 fold enrichment (6-mer frequency, TF over GST control) | 1.17 fold enrichment (6-mer frequency, TF over GST control) |  |  |
| AACGCC | 1.07 fold enrichment (6-mer frequency, TF over GST control) | 1.1 fold enrichment (6-mer frequency, TF over GST control) | 1.08 fold enrichment (6-mer frequency, TF over GST control) | 1.06 fold enrichment (6-mer frequency, TF over GST control) | 1.09 fold enrichment (6-mer frequency, TF over GST control) | 1.15 fold enrichment (6-mer frequency, TF over GST control) | 1.06 fold enrichment (6-mer frequency, TF over GST control) | 1.11 fold enrichment (6-mer frequency, TF over GST control) |  |  |
| TAGCTG | 1.29 fold enrichment (6-mer frequency, TF over GST control) | 1.19 fold enrichment (6-mer frequency, TF over GST control) | 1.21 fold enrichment (6-mer frequency, TF over GST control) | 1.11 fold enrichment (6-mer frequency, TF over GST control) | 1.24 fold enrichment (6-mer frequency, TF over GST control) | 1.31 fold enrichment (6-mer frequency, TF over GST control) | 1.22 fold enrichment (6-mer frequency, TF over GST control) | 1.3 fold enrichment (6-mer frequency, TF over GST control) |  |  |
| ACGCTG | 1.14 fold enrichment (6-mer frequency, TF over GST control) | 1.19 fold enrichment (6-mer frequency, TF over GST control) | 1.23 fold enrichment (6-mer frequency, TF over GST control) | 1.18 fold enrichment (6-mer frequency, TF over GST control) | 1.19 fold enrichment (6-mer frequency, TF over GST control) | 1.23 fold enrichment (6-mer frequency, TF over GST control) | 1.11 fold enrichment (6-mer frequency, TF over GST control) | 1.05 fold enrichment (6-mer frequency, TF over GST control) |  |  |
| TTCCTC | 2.26 fold enrichment (6-mer frequency, TF over GST control) | 2.09 fold enrichment (6-mer frequency, TF over GST control) | 2.1 fold enrichment (6-mer frequency, TF over GST control) | 2.21 fold enrichment (6-mer frequency, TF over GST control) | 2.12 fold enrichment (6-mer frequency, TF over GST control) | 2.32 fold enrichment (6-mer frequency, TF over GST control) |  | 2.26 fold enrichment (6-mer frequency, TF over GST control) | 4.31 fold enrichment (6-mer frequency, TF over GST control) | 2.3 fold enrichment (6-mer frequency, TF over GST control) |
